Test [1] in a line: NCI Yeast Anticancer Drug Screen. Data for the rad50 strain (AID 155).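 Note: 0% = growth of vehicle-only cultures of the same strain.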 As to conditions: S. cerevisiae rad50 strain growth inhibition, hits give high values. The procedure, abridged:
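Inhibition values express reduced yeast growth in compound-treated cultures relative to vehicle-treated controls.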

The nature of test [2]: NCI Yeast Anticancer Drug Screen. Data for the mec2-1 strain (AID 157). The conditions noted are these: S. cerevisiae mec2-1 strain, hits give high values. The procedure, abridged:
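Test agents were screened against the mec2-1 yeast strain, with defined DNA repair or cell cycle alteration. Growth was scored as inhibition against vehicle-only controls.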

A short description of test [3]: NCI Yeast Anticancer Drug Screen. Data for the sgs1 mgt1 strain (AID 161).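 Note: 0% = growth of cultures given vehicle only.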 The conditions noted are these: S. cerevisiae sgs1 mgt1 strain, hits give high values. The procedure, abridged:
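Test agents were incubated with a DNA-repair-mutant yeast strain. Growth was then read and compared against vehicle-treated controls.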

A short description of test [4]: NCI Yeast Anticancer Drug Screen. Data for the cln2 rad14 strain (AID 165).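 Note: 0% = growth equal to vehicle treated cultures.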 The conditions noted are these: S. cerevisiae cln2 rad14 strain, hits give high values. In a few lines: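 Growth of compound-exposed yeast (cln2 rad14 genotype) measured and expressed as inhibition relative to vehicle.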
Test [5] is described as follows: NCI Yeast Anticancer Drug Screen. Data for the bub3 strain (AID 167). As to conditions: S. cerevisiae bub3 mutant strain, hits give high values. The procedure, abridged: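 Steps: expose the mutant yeast strain to compound; grow alongside vehicle-treated cultures; measure growth; express inhibition against the vehicle cultures.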
Test [6] in a line: NCI Yeast Anticancer Drug Screen. Data for the mlh1 rad18 strain (AID 175). The conditions noted are these: S. cerevisiae mlh1 rad18 strain growth inhibition, hits give high values. The procedure, abridged: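 In this whole-cell yeast screen, a strain with altered DNA damage repair is challenged with compound, and its growth is measured against matched vehicle-treated controls.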

The mark [7] stands for this setting: at 5.0 µM (retest, dose inferred, filed as 0.5).
Setting [8] is: at 50.0 µM (retest, dose inferred, filed as 5.0).

About 79,000 compounds went through this panel and 15% of them were active in at least one assay; those are over-represented in the sample as a whole. Values without a mark were called inactive. Active and inactive are the calls of the source. Cut-off read from the data, not from the text of the source: active = growth inhibition above about 70%; inactive = the rest.

Turning to `CCCc1cc(=O)oc2c3c(c4c(c12)OC(C)(C)CC4)O[C@H](C)[C@H](C)C3=O`, the growth inhibition in test [1] (setting [7]) was -7%; in test [1] (setting [8]) it was 99% (active); in test [1] (at 50.0 µM), 88.5% (active); in test [2] (setting [7]), -18%; in test [2] (setting [8]), 99% (active); in test [2] (at 50.0 µM), 91.6% (active). The growth inhibition in test [3] (setting [7]) is -12%; in test [3] (setting [8]) it was 99% (active); in test [3] (at 50.0 µM), 88.2% (active); in test [4] (setting [7]), -6%; in test [4] (setting [8]), 98% (active); in test [4] (at 50.0 µM), 90.3% (active). In addition, the growth inhibition is -18% in test [5] (setting [7]); 99% (active) in test [5] (setting [8]); 91.1% (active) in test [5] (at 50.0 µM); -5% in test [6] (setting [7]); 99% (active) in test [6] (setting [8]); 84.7% (active) in test [6] (at 50.0 µM).
Regarding `CN1c2ccccc2C(=O)NC1c1ccc([N+](=O)[O-])s1` (stereo not given), the growth inhibition is -9% in test [1] (setting [7]); 53% in test [1] (setting [8]); 63.5% in test [1] (at 50.0 µM); 7% in test [2] (setting [7]); 8% in test [2] (setting [8]); 41% in test [2] (at 50.0 µM). Also, the growth inhibition in test [3] (setting [7]) was -19%; in test [3] (setting [8]), 32%; in test [3] (at 50.0 µM) it was 71.8% (active); in test [4] (setting [7]), 11%; in test [4] (setting [8]), 23%; in test [4] (at 50.0 µM) it was 33.4%. Also, the growth inhibition in test [5] (setting [7]) is -47%; in test [5] (setting [8]), 35%; in test [5] (at 50.0 µM), 57%; in test [6] (setting [7]) it was -22%; in test [6] (setting [8]) it was 63%; in test [6] (at 50.0 µM), 73.1% (active).
As to `COC(=O)c1ccc(CCC2=CC(=O)C=CC2=O)cc1`, the growth inhibition in test [1] (setting [7]) was 39%; in test [1] (setting [8]), 99% (active); in test [1] (at 50.0 µM), 84.3% (active); in test [2] (setting [7]) it was 39%; in test [2] (setting [8]), 100% (active); in test [2] (at 50.0 µM), 92.8% (active). Further, the growth inhibition in test [3] (setting [7]) is 35%; in test [3] (setting [8]), 100% (active); in test [3] (at 50.0 µM) it was 91.2% (active); in test [4] (setting [7]), 29%; in test [4] (setting [8]), 75% (active); in test [4] (at 50.0 µM) it was 89.3% (active). The growth inhibition in test [5] (setting [7]) is 43%; in test [5] (setting [8]), 100% (active); in test [5] (at 50.0 µM) it was 91.3% (active); in test [6] (setting [7]), 49%; in test [6] (setting [8]), 99% (active); in test [6] (at 50.0 µM), 65.8%.
Turning to `NNc1ncc2c(n1)-c1ccccc1OC2`, the growth inhibition in test [1] (setting [7]) is 23%; in test [1] (setting [8]), 49%; in test [1] (at 50.0 µM), 47.3%; in test [2] (setting [7]), 6%; in test [2] (setting [8]), 38%; in test [2] (at 50.0 µM) it was 18.8%. Also, the growth inhibition is 14% in test [3] (setting [7]); 28% in test [3] (setting [8]); 24.1% in test [3] (at 50.0 µM); 21% in test [4] (setting [7]); 33% in test [4] (setting [8]); 4.1% in test [4] (at 50.0 µM). The growth inhibition in test [5] (setting [7]) is 12%; in test [5] (setting [8]), 40%; in test [5] (at 50.0 µM) it was -1.1%; in test [6] (setting [7]), 13%; in test [6] (setting [8]), 53%; in test [6] (at 50.0 µM), 89.8% (active).
Take `CCCOC(=O)C1CCCCC1C(=O)OCCC` (stereo not given): the growth inhibition is 7% in test [1] (setting [7]); -17% in test [1] (setting [8]); 0.8% in test [1] (at 50.0 µM); -1% in test [2] (setting [7]); -15% in test [2] (setting [8]); 18.3% in test [2] (at 50.0 µM). Further, the growth inhibition is -2% in test [3] (setting [7]); 16% in test [3] (setting [8]); -10.1% in test [3] (at 50.0 µM); -4% in test [4] (setting [7]); 14% in test [4] (setting [8]); 71.2% (active) in test [4] (at 50.0 µM). Besides, the growth inhibition in test [5] (setting [7]) is 1%; in test [5] (setting [8]) it was -2%; in test [5] (at 50.0 µM) it was 5.3%; in test [6] (setting [7]), -7%; in test [6] (setting [8]), -4%; in test [6] (at 50.0 µM) it was -12.7%.
`c1ccc2sc(SSN3CCOCC3)nc2c1`: the growth inhibition was 78% (active) in test [1] (setting [7]); 99% (active) in test [1] (setting [8]); 94.4% (active) in test [1] (at 50.0 µM); 28% in test [2] (setting [7]); 98% (active) in test [2] (setting [8]); 89.2% (active) in test [2] (at 50.0 µM). The growth inhibition in test [3] (setting [7]) is 18%; in test [3] (setting [8]), 99% (active); in test [3] (at 50.0 µM), 66.8%; in test [4] (setting [7]) it was 76% (active); in test [4] (setting [8]) it was 97% (active); in test [4] (at 50.0 µM) it was 96.3% (active). Moreover, the growth inhibition in test [5] (setting [7]) is 64%; in test [5] (setting [8]), 98% (active); in test [5] (at 50.0 µM) it was 86.4% (active); in test [6] (setting [7]) it was 34%; in test [6] (setting [8]), 99% (active); in test [6] (at 50.0 µM) it was 94% (active).
For `C[n+]1c(/C=C/c2ccc(N3CCCC3)cc2)sc2ccccc21`, the growth inhibition in test [1] (setting [7]) is 76% (active); in test [1] (setting [8]), 98% (active); in test [1] (at 50.0 µM) it was 98.6% (active); in test [2] (setting [7]), 37%; in test [2] (setting [8]), 99% (active); in test [2] (at 50.0 µM) it was 99.2% (active). For the same molecule, the growth inhibition was 95% (active) in test [3] (setting [7]); 99% (active) in test [3] (setting [8]); 98.5% (active) in test [3] (at 50.0 µM); 60% in test [4] (setting [7]); 98% (active) in test [4] (setting [8]); 98.8% (active) in test [4] (at 50.0 µM). Besides, the growth inhibition in test [5] (setting [7]) was 46%; in test [5] (setting [8]) it was 98% (active); in test [5] (at 50.0 µM), 98.2% (active); in test [6] (setting [7]) it was 85% (active); in test [6] (setting [8]) it was 98% (active); in test [6] (at 50.0 µM), 98.8% (active).
As to `Clc1ccccc1C=Nc1cccc2ccccc12`, the growth inhibition in test [1] (setting [7]) was -10%; in test [1] (setting [8]), -24%; in test [1] (at 50.0 µM), 22.4%; in test [2] (setting [7]) it was -14%; in test [2] (setting [8]), -17%; in test [2] (at 50.0 µM), 32.4%. The growth inhibition in test [3] (setting [7]) was -9%; in test [3] (setting [8]) it was -1%; in test [3] (at 50.0 µM), 27.1%; in test [4] (setting [7]), 18%; in test [4] (setting [8]) it was 8%; in test [4] (at 50.0 µM), 13.9%. The growth inhibition in test [5] (setting [7]) was 13%; in test [5] (setting [8]), -3%; in test [5] (at 50.0 µM), 35.8%; in test [6] (setting [7]), -33%; in test [6] (setting [8]), -54%; in test [6] (at 50.0 µM) it was 23.4%.
With `Nc1nc(N)c(N=O)c(Nc2cccc(Br)c2)n1`, the growth inhibition was 57% in test [1] (setting [7]); 98% (active) in test [1] (setting [8]); 1.15% in test [1] (at 50.0 µM); 46% in test [2] (setting [7]); 99% (active) in test [2] (setting [8]); 13.8% in test [2] (at 50.0 µM). Further, the growth inhibition is 70% (active) in test [3] (setting [7]); 98% (active) in test [3] (setting [8]); -6.85% in test [3] (at 50.0 µM); 48% in test [4] (setting [7]); 98% (active) in test [4] (setting [8]); 76.7% (active) in test [4] (at 50.0 µM). Besides, the growth inhibition was 50% in test [5] (setting [7]); 98% (active) in test [5] (setting [8]); 56.1% in test [5] (at 50.0 µM); 64% in test [6] (setting [7]); 98% (active) in test [6] (setting [8]); 5.05% in test [6] (at 50.0 µM).
In the case of `O=c1[nH]c2c([N+](=O)[O-])cc(Cl)cc2nc1/C=C(\O)c1cccc2ccccc12`, the growth inhibition is 0% in test [1] (setting [7]); 86% (active) in test [1] (setting [8]); 77% (active) in test [1] (at 50.0 µM); 10% in test [2] (setting [7]); 75% (active) in test [2] (setting [8]); 62.2% in test [2] (at 50.0 µM). For the same molecule, the growth inhibition in test [3] (setting [7]) is -10%; in test [3] (setting [8]), 81% (active); in test [3] (at 50.0 µM), 89.5% (active); in test [4] (setting [7]) it was -1%; in test [4] (setting [8]), 87% (active); in test [4] (at 50.0 µM), 82.4% (active). Moreover, the growth inhibition in test [5] (setting [7]) was -3%; in test [5] (setting [8]), 88% (active); in test [5] (at 50.0 µM), 71.5% (active); in test [6] (setting [7]), -7%; in test [6] (setting [8]), 85% (active); in test [6] (at 50.0 µM), 72.2% (active).

Source of the values: PubChem BioAssay (NCI).
